Bioassay records deposited in PubChem by National Center for Advancing Translational Sciences (NCATS).
The list is not random: actives were taken first. Their share in the collection is about 4.8%.
ATXN2 expr inh: inhibitors of ATXN2 expression. AID 1745845. HEK-293 ATXN2-luciferase reporter, luminescence, 24 h. 0.72% of 360,000 active. Potency, µM (top dose mostly 57 µM), usual class: inhibitors; also: nearly all actives have a fitted effect of over 55% in size
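qHTS (up to 57 uM final) was run with 24 h compound exposure of reporter cells at 37 °C. Each well was multiplexed: SteadyGlo luminescence measured ATXN2-luciferase expression after a fluorogenic Gly-Phe-AFC viability readout (25 uM final).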
USP1 inh: USP1/UAF1 (human) deubiquitinase inhibition. 0.23% of 390,000 active. AID 743255. recombinant USP1/UAF1, Ub-Rhodamine cleavage fluorescence. Potency, µM (titrated, usually from 57.1 µM), actives largely listed as inhibitors. O94782; also: nearly all actives have a fitted effect of over 60% in size
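In this screen, compounds sit with the deubiquitinase complex (1nM) for 15 min at room temperature before Ub-Rho is added at 150nM final. Fluorescence rise is then followed for 6 reads every 60 seconds.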
IL-1B inflam inh: blocks inflammasome-driven IL-1 beta release; THP-1 LPS/ATP IL-1B secretion, AlphaLISA, 16 h; stronger effect = lower value; 4.7% of 360,000 active; activity change, % at 57.5 µM; AID 743279; in the data active = activity change below about -50%; inconclusive = mostly about -30% to -49%
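Secreted IL-1B measured by AlphaLISA bead assay after 16 h compound exposure of THP-1 cells; compounds (final up to 57.5 uM) added 1 h before LPS (250 ng/mL) and ATP (1.25 mM) stimulation; lower signal means less secretion.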
USP2a block: blocks human ubiquitin-specific protease USP2a; AID 463254; 0.01% of 330,000 active; O75604; Potency, µM (titrated, usually from 38.3 µM), usual class: inhibitors; USP2 core, Ub-CHOP2 coupled fluorogenic reporter, 485/531
Target sequence (O75604 whole entry, looked up): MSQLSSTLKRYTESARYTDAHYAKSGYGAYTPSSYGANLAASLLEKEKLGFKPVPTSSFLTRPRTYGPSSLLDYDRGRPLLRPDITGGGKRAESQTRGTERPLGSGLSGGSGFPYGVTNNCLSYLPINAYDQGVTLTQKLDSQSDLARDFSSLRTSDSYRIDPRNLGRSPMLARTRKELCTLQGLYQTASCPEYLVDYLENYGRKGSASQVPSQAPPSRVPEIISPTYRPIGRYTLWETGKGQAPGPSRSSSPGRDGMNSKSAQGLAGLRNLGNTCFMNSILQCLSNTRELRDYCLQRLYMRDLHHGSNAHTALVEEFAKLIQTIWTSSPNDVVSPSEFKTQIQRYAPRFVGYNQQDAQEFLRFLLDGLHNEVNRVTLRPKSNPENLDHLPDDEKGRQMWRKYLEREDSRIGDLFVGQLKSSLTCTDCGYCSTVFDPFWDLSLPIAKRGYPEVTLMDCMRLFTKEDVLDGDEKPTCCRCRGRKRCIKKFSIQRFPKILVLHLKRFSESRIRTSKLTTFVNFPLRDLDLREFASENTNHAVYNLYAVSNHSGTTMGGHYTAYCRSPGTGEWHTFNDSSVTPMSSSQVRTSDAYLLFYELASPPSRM
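USP2 core (10nM final) preincubated 30min RT with compound in 20mM Tris-HCl pH 8.0, 2mM CaCl2, 2mM beta-mercaptoethanol, 0.05% CHAPS; 25nM Ub-CHOP2 plus 25nM reporter substrate added, fluorescence (Ex485/Em531) read after 60min.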
ATXN viability: viability counter-screen for ATXN expression inhibitors; S2 cells (HEK-293 line with an ATXN2-luciferase reporter) viability, CellTiter-Fluor protease fluorescence, 24 h; Potency, µM (series often up to 56.7 µM), usual class: cytotoxic; 0.49% of 400,000 active; also: nearly all actives have a fitted effect of over 40% in size
Each line names hits and unclear results; the compound was inactive in the other large screens. Unless noted, calls follow the shape of the dose curve; as a rule, active = well fitted curve in the direction sought with a large enough effect; inconclusive = small, poorly fitted or top-dose-only effect, or another doubt; inactive = no such curve, though single readings can be large; an effect the other way counts as inactive or inconclusive.

COc1cc2[nH]c(C(=O)Nc3ccc4c(c3)OCCO4)cc2c(OC)c1OC	IL-1B inflam inh -91, ATXN viability inconclusive
CCN(CC)c1ccc2c(c1)OC(N)=C(C#N)C2c1cccnc1 (centres undefined)	USP1 inh inconclusive, IL-1B inflam inh -101, USP2a block inconclusive
C=CCn1c(COc2ccccc2)nnc1SC(C)C(=O)N/N=C/c1cc(Cl)ccc1O (centres undefined)	ATXN2 expr inh 14µM
CC1(C)CC(=O)C2=C(C1)O[C@@]1(c3ccsc3)Cc3cc(C#N)ccc3C2O1	none (no result: ATXN2 expr inh, USP1 inh, IL-1B inflam inh, ATXN viability)
COC(=O)c1ccc2c(c1)C(=O)/C(=C/c1ccc(C)cc1)O2	none
COc1cccc(/C=N/NC(=S)NC2CC3CCC2C3)c1OC (centres undefined)	none (no result: ATXN2 expr inh)
COc1ccccc1CCc1nc2ccccc2n1C1CCN(C(=O)c2cc(C)nn2C)CC1	none (no result: ATXN2 expr inh, USP1 inh, IL-1B inflam inh, USP2a block)
CN1CCCC(CC2Oc3ccccc3Sc3ccccc32)C1 (centres undefined)	ATXN2 expr inh inconclusive, IL-1B inflam inh -73.4, ATXN viability inconclusive
COc1ccc(-n2c(SC(CN3CCCCC3)CN3CCCC3=O)nc3ccccc3c2=O)cc1 (centres undefined)	IL-1B inflam inh -52
CC(=O)N1CCN(c2ccc(O)cc2)CC1	none (no result: USP1 inh, IL-1B inflam inh, USP2a block)
CCNC(=S)N1CCc2cc(OC)c(OC)cc2C1COc1ccc(F)cc1 (centres undefined)	IL-1B inflam inh -61
Cc1cccc(Nc2nc(N)c([N+](=O)[O-])c(N3CCCC(C)C3)n2)c1 (centres undefined)	ATXN2 expr inh inconclusive, IL-1B inflam inh -103, ATXN viability inconclusive
CCc1nnc(SCC(=O)Nc2ccccc2)nc1CC	none
O=C(/C=C/c1ccccc1)NCc1ccco1	none
Cc1ccc(Nc2nc(N)c([N+](=O)[O-])c(N3CCC(C)CC3)n2)cc1C	ATXN2 expr inh inconclusive, IL-1B inflam inh -80, ATXN viability inconclusive
O=C1NC(c2ccccc2)(c2ccccc2)C(=O)N1COP(=O)(O)O	none (no result: USP1 inh, IL-1B inflam inh, USP2a block)
CCOc1ccccc1NC(=O)CSc1nc(=O)n(CCN2CCOCC2)c2c1CCCC2	none
Cc1ncc2c(c1CNS(=O)(=O)N(C)C)CCN(C(=O)c1c(F)cccc1F)C2	none (no result: ATXN2 expr inh, USP1 inh, IL-1B inflam inh, USP2a block)
COC(CNC(=O)C(=O)NCC1CCCN1S(=O)(=O)c1cccs1)OC (centres undefined)	none
CCCCCCCOC(=O)C[N+](C)(C)CCOC1CC2CCC1(C)C2(C)C (centres undefined)	ATXN2 expr inh 35µM, IL-1B inflam inh -100, ATXN viability inconclusive
COc1cc(OC)c(OC)cc1CN1CCCC(c2nc(C)ncc2-c2ccc(F)cc2)C1 (centres undefined)	none (no result: ATXN2 expr inh, USP1 inh, IL-1B inflam inh, USP2a block)
CC(C)(C)c1cc(C(=O)NN)n(Cc2ccc(F)cc2)n1	none (no result: ATXN2 expr inh, ATXN viability)
O=C(CCC(=O)N1Cc2ccccc2Oc2ncccc21)NCc1ccccc1Cl	none (no result: IL-1B inflam inh, USP2a block)
Cc1cccc(NC(=O)CSCC(=O)Nc2cc(Cl)ccc2N2CCN(C)CC2)c1	IL-1B inflam inh -79
Cc1ccc(/C=C/C(=O)Nn2cnnc2)cc1	IL-1B inflam inh -115, ATXN viability inconclusive
COc1ccccc1-c1cn[nH]c1-c1ccc(OCc2ccccc2F)cc1O	ATXN2 expr inh inconclusive, IL-1B inflam inh -101.0, ATXN viability inconclusive
NCCCC[C@H]1CNC(=O)C(=O)N1CCc1cc(C(F)(F)F)cc(C(F)(F)F)c1	USP1 inh inconclusive
CCCOc1ccc(CNC(=S)Nc2ccccc2)cc1Cl	IL-1B inflam inh -78.9
Cc1cc(C)n2nc(C(=O)OCCOc3ccc(F)cc3)nc2n1	IL-1B inflam inh -50.2
c1ccc(-c2cn3nc4c(nc3n2)CCCC4)cc1	ATXN2 expr inh 5.62µM (no result: ATXN viability)
O=C(CN(C1CCCCC1)C1CCCCC1)N1CCc2ccccc2C1	IL-1B inflam inh -99.3
CC(=O)[C@]1(O)Cc2c(O)c3c(c(O)c2[C@@H](O[C@H]2C[C@H](N)[C@@H](O)[C@H](C)O2)C1)C(=O)c1ccccc1C3=O	ATXN2 expr inh 0.14µM (no result: USP1 inh, IL-1B inflam inh, USP2a block, ATXN viability)
CCN1CCN(CCNC(=O)c2ccc3c(c2)N(Cc2ccc(F)cc2)C(=O)/C(=C/c2ccccc2)S3)CC1	ATXN2 expr inh inconclusive, IL-1B inflam inh -102, ATXN viability inconclusive
CC(C)c1cc(CN2C(C)COCC2C)cc(C(C)C)c1O (centres undefined)	none (no result: USP2a block)
Cc1ccccc1NC(=O)Nc1nc(C(N)Cc2ccccc2)cs1 (centres undefined)	ATXN2 expr inh inconclusive, IL-1B inflam inh -56.4, ATXN viability inconclusive (no result: USP1 inh, USP2a block)
COc1cccc(CC2(CO)CCCN(Cc3cn(C)c4ccccc34)C2)c1 (centres undefined)	none (no result: ATXN2 expr inh)
COc1ccc2cc3cc(C(=O)NCCc4ccc(OC)c(OC)c4)oc3nc2c1	ATXN2 expr inh inconclusive, IL-1B inflam inh inconclusive, ATXN viability inconclusive
